Results published in the supplement of paper PMC11732987, “Enantioselective OTUD7B fragment discovery through chemoproteomics screening and high-throughput optimisation” (Communications Chemistry, 2025).

What was measured:
Assay in all cases: log2 ratio of Biotin-Ahx-Ub-VS probe labelling (fragment/DMSO); higher = less target engagement (more negative = stronger competition), active = hit call of the paper (q ≤ 0.05, log2 ratio ≤ -1)
Conditions in all cases: compound concentration: 200 uM; treatment time: 3 h
USP34 = USP34 (UniProt Q70CQ2)
Chain of USP34 (Q70CQ2 whole entry, the tested form may be a part): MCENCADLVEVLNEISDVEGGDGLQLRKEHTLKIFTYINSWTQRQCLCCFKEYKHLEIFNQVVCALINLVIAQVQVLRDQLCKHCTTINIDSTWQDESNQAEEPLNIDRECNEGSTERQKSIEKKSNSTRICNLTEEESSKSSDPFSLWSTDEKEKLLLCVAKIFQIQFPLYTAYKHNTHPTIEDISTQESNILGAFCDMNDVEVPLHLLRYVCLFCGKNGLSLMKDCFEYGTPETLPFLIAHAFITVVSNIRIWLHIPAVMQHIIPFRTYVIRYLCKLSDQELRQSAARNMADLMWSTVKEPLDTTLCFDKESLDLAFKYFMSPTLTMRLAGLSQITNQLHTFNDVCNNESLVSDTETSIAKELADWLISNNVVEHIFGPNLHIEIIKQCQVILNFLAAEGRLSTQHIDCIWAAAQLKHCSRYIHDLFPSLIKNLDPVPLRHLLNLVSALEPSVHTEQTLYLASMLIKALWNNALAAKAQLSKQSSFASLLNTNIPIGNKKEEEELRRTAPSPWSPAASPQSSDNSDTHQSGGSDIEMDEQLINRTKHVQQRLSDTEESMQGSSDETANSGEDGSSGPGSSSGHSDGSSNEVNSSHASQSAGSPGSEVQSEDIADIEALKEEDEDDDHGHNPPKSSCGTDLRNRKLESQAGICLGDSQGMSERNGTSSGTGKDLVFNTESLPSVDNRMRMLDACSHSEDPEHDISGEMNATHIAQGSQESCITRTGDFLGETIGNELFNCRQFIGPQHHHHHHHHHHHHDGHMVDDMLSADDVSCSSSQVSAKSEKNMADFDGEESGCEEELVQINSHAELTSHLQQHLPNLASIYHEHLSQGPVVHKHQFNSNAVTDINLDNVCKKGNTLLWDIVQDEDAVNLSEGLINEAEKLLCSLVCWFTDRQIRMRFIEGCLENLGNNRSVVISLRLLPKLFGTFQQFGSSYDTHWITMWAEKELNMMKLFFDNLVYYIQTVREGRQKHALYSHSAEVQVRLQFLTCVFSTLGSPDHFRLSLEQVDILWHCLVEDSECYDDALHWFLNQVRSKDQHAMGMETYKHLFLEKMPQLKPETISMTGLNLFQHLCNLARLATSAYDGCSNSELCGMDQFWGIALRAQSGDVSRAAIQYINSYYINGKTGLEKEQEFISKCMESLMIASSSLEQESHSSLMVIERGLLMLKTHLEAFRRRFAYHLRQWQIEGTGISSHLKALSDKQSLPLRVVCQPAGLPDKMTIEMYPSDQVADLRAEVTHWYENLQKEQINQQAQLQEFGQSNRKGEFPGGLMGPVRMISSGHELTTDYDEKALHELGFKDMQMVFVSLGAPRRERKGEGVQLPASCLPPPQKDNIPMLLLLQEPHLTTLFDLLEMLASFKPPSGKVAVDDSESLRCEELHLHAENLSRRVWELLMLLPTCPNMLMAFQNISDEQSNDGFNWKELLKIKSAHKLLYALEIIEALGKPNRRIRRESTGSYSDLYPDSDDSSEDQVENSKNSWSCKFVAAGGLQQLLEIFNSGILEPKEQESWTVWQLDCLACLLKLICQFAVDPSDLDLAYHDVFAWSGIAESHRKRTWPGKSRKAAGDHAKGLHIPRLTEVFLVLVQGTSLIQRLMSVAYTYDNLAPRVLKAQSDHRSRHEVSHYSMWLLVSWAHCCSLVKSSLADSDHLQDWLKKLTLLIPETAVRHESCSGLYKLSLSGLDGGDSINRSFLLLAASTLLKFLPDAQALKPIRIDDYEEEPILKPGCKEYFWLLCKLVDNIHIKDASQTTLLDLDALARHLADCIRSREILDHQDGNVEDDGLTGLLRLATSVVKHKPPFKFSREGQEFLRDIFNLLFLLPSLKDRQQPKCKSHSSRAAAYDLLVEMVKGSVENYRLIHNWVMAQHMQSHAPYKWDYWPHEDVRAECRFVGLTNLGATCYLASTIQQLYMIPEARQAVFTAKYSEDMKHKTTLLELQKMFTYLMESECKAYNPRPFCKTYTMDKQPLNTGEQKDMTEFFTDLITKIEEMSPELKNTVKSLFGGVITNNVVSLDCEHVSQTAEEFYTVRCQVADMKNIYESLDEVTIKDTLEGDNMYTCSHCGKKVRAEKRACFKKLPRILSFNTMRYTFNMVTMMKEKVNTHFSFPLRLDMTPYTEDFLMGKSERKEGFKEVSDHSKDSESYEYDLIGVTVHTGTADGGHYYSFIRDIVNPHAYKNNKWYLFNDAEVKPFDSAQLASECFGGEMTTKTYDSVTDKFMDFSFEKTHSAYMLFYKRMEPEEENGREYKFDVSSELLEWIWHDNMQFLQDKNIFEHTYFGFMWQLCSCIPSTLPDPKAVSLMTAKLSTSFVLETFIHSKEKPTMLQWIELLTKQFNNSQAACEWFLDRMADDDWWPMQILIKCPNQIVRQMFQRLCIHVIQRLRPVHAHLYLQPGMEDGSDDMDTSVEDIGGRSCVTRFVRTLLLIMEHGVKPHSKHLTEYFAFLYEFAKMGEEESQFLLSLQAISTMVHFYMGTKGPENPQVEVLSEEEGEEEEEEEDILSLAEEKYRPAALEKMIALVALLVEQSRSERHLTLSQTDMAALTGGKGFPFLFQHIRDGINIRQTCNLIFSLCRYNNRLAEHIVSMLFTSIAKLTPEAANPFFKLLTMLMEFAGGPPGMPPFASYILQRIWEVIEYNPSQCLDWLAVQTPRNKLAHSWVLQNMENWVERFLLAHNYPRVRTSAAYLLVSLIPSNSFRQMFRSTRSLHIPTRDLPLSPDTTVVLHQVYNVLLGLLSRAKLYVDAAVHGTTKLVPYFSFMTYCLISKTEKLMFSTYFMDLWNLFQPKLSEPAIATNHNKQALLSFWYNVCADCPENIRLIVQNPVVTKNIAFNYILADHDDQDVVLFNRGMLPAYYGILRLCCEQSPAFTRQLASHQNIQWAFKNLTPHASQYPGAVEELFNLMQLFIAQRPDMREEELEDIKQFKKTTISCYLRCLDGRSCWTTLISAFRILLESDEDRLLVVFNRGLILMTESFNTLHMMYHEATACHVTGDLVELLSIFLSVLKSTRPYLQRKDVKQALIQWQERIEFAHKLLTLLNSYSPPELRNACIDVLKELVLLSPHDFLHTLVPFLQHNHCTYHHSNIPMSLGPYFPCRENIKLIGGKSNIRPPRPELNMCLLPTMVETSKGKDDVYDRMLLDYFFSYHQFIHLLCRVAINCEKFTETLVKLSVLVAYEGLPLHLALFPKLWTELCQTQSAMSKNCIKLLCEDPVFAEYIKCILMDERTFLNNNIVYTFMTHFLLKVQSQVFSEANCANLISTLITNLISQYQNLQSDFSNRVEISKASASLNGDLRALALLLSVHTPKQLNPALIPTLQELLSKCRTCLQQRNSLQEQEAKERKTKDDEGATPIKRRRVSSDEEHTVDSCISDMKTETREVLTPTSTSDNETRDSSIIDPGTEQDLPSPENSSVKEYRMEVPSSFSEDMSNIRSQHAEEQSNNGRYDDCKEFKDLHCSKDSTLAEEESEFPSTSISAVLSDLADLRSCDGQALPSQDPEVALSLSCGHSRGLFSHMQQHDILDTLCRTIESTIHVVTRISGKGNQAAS
Procedure, shortened: (§1)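 Using Biotin-Ahx-Ub-VS at 0.5 µM final for 1 h, DUBs were labelled in HEK293T lysate (495 µg per sample) that had first been treated in triplicate with fragment at 200 µM or vehicle for 3 h. NeutrAvidin enrichment, LysC and trypsin digestion and diaPASEF LC-MS/MS followed. Spectronaut label-free quantities were global-median-normalised. Values are average log2 fragment/vehicle ratios by unpaired t-test, using proteins with ≥2 unique peptides.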

USP36 = target: T1, USP36 (UniProt Q9P275)
T1 sequence (whole entry): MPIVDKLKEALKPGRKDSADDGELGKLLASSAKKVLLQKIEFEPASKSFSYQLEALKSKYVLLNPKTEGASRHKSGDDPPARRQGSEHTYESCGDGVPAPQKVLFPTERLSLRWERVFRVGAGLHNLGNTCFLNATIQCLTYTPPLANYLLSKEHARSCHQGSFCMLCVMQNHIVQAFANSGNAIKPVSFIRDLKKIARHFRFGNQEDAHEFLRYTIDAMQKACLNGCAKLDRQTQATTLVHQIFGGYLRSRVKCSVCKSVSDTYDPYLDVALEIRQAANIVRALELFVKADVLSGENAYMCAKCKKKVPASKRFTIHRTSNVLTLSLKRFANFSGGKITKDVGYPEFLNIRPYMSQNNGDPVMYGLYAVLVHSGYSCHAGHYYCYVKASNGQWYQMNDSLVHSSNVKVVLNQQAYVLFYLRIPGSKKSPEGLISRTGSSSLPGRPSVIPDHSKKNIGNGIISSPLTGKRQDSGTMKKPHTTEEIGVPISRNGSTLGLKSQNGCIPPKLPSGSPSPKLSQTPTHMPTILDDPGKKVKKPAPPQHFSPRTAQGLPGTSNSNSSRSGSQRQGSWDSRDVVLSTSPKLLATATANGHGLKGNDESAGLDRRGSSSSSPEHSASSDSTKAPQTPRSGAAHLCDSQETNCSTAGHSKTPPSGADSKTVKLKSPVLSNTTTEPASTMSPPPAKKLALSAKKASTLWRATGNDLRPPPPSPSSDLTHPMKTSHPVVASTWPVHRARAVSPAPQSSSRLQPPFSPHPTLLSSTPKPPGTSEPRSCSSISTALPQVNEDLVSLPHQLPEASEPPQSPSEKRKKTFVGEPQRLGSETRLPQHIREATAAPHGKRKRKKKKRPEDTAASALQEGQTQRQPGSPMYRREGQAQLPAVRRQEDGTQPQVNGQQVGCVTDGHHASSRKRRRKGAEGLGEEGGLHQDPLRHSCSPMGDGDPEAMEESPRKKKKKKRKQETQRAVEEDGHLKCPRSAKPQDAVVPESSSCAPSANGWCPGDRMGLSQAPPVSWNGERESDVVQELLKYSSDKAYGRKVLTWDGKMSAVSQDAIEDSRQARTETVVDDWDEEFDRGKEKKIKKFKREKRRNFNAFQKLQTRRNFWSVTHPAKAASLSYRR
Procedure, shortened: as §1

USP38 = target: T2, USP38 (UniProt Q8NB14)
T2 sequence (whole entry): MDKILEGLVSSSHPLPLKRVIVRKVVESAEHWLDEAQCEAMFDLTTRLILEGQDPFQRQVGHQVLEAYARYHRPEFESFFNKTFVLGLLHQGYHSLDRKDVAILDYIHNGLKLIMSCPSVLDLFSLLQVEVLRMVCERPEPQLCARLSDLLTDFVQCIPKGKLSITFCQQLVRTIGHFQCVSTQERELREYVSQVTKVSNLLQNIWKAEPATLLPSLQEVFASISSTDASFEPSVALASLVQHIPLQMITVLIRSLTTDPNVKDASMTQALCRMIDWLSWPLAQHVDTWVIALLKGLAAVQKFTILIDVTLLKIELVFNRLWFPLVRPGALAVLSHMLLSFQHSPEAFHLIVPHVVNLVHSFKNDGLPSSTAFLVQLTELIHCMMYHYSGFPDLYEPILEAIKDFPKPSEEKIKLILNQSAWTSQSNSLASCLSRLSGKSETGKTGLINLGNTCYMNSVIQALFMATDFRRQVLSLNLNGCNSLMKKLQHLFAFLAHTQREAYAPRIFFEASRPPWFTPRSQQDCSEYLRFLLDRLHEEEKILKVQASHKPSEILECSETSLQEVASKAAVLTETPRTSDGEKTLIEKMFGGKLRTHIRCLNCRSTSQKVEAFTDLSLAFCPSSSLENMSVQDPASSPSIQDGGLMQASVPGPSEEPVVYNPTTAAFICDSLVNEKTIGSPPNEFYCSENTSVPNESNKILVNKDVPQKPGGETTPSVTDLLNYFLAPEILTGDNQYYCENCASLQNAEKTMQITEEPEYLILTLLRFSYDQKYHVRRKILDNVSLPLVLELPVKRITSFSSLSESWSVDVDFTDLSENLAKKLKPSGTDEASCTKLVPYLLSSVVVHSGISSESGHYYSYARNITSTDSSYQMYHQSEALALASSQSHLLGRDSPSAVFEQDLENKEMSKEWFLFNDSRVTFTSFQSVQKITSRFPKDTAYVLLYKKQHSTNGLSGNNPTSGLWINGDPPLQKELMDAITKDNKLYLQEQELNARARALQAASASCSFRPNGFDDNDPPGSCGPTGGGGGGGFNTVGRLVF
Procedure, shortened: as §1

USP39 = target: T3, USP39 (UniProt Q53GS9)
T3 sequence (whole entry): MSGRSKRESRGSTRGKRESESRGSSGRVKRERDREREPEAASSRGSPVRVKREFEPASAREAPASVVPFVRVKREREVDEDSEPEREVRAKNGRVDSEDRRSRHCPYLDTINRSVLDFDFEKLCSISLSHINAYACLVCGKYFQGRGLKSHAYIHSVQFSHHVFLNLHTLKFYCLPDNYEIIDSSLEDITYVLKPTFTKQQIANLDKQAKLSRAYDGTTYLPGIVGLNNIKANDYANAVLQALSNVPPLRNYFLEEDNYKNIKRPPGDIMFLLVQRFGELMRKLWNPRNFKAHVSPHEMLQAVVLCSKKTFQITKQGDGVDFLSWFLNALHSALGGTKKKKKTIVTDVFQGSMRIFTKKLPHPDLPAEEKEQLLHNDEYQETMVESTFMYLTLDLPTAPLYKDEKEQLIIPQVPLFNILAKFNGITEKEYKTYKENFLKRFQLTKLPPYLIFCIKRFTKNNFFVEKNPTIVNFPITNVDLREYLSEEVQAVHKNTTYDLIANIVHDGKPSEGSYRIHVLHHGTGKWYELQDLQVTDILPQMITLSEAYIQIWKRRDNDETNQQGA
Procedure, shortened: as §1

USP4 = target: T4, USP4 (UniProt Q13107)
T4 sequence (whole entry): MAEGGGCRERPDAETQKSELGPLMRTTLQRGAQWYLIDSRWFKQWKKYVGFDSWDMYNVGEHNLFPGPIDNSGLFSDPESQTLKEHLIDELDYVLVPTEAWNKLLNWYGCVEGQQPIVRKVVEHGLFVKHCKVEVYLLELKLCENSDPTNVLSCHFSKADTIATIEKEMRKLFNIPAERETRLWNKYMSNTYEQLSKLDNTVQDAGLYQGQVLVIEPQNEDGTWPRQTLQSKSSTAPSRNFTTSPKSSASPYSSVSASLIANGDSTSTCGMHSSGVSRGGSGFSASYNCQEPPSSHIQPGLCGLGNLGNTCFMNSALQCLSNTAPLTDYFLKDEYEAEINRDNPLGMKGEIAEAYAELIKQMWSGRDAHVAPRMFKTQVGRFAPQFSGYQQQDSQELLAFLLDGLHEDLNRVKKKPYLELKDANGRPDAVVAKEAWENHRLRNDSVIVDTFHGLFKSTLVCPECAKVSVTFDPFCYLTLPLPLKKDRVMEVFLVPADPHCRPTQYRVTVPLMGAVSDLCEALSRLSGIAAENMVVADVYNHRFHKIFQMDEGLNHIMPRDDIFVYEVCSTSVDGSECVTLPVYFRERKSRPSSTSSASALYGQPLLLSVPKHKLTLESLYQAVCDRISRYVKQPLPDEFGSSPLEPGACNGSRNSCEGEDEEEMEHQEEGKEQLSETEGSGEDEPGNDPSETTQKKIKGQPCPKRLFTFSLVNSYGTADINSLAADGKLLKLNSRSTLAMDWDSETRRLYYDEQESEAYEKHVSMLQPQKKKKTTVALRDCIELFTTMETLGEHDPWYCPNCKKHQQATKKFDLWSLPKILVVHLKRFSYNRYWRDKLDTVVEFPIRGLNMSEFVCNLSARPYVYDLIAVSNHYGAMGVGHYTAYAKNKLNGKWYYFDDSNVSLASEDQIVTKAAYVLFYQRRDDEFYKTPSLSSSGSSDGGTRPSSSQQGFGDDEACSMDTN
Procedure, shortened: as §1

Measured: log2 ratio of Biotin-Ahx-Ub-VS probe labelling

O=C(CCl)N[C@H]1CC[C@@H](CO)CC1
inactive: USP34 -0.402 | USP36 -0.283 | USP38 -0.651 | USP39 -0.098 | USP4 -0.775
